Source: PubChem BioAssay (NCI)
The panel holds about 79,000 compounds, 15% with a hit somewhere; the sample as a whole holds those more often. Active and inactive are the calls of the source. Cut-off read from the data, not from the text of the source: active = growth inhibition above about 70%; inactive = the rest.

Tests used:
[1] = NCI Yeast Anticancer Drug Screen. Data for the rad50 strain (AID 155);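 note: 0% = growth of vehicle-only cultures of the same strain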; conditions: S. cerevisiae rad50 strain growth inhibition, hits give high values
How it was run: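 Compounds were tested on a yeast strain with an engineered DNA damage repair alteration; the reported value is growth inhibition normalised to vehicle treatment.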

[2] = NCI Yeast Anticancer Drug Screen. Data for the mec2-1 strain (AID 157); conditions: S. cerevisiae mec2-1 strain, hits give high values
How it was run: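 Vehicle-treated cultures served as reference for growth inhibition of compound-exposed mec2-1 yeast.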

[3] = NCI Yeast Anticancer Drug Screen. Data for the sgs1 mgt1 strain (AID 161);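 note: 0% = growth of cultures given vehicle only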; conditions: S. cerevisiae sgs1 mgt1 strain, hits give high values
How it was run: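 Test agents were incubated with a DNA-repair-mutant yeast strain. Growth was then read and compared against vehicle-treated controls.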

[4] = NCI Yeast Anticancer Drug Screen. Data for the cln2 rad14 strain (AID 165);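 note: 0% = growth equal to vehicle treated cultures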; conditions: S. cerevisiae cln2 rad14 strain, hits give high values
How it was run: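 Each compound was tested on cln2 rad14 yeast. Inhibition of growth was calculated against vehicle-exposed controls.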

[5] = NCI Yeast Anticancer Drug Screen. Data for the bub3 strain (AID 167); conditions: S. cerevisiae bub3 mutant strain, hits give high values
How it was run: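 Growth of a checkpoint-deficient yeast mutant is measured after compound exposure. Values represent inhibition relative to vehicle.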

[6] = NCI Yeast Anticancer Drug Screen. Data for the mlh1 rad18 strain (AID 175); conditions: S. cerevisiae mlh1 rad18 strain growth inhibition, hits give high values
How it was run: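 Vehicle-treated cultures served as the reference for growth inhibition in a yeast strain carrying DNA damage repair alterations exposed to each compound.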

[7] = at 5.0 µM (retest, dose inferred, filed as 0.5)
[8] = at 50.0 µM (retest, dose inferred, filed as 5.0)

Measured: growth inhibition

Oc1ccccc1N=CC1CCCCC1
active: [5]; at 50.0 µM 74%
inactive: [1]; [7] -61% | [1]; [8] 40% | [1]; at 50.0 µM 69% | [2]; [7] -27% | [2]; [8] -24% | [2]; at 50.0 µM 37.1% | [3]; [7] -33% | [3]; [8] -23% | [3]; at 50.0 µM 28.4% | [4]; [7] -53% | [4]; [8] -31% | [4]; at 50.0 µM 17% | [5]; [7] 9% | [5]; [8] 46% | [6]; [7] -32% | [6]; [8] 20% | [6]; at 50.0 µM 66.2%

CC=CCOc1cc(NC(=S)OC(C)C)ccc1Cl (mixture of isomers)
active: [1]; [8] 94% | [1]; at 50.0 µM 79.2% | [2]; [8] 97% | [2]; at 50.0 µM 89.2% | [3]; [8] 92% | [3]; at 50.0 µM 88.4% | [4]; [8] 96% | [4]; at 50.0 µM 90% | [5]; [8] 97% | [5]; at 50.0 µM 89.7% | [6]; [8] 96% | [6]; at 50.0 µM 85.8%
inactive: [1]; [7] 28% | [2]; [7] 18% | [3]; [7] 31% | [4]; [7] 22% | [5]; [7] 27% | [6]; [7] 25%

N#CC1C(=O)NC(=O)CC1c1ccccc1 (stereo not given)
inactive: [1]; [7] 10% | [2]; [7] -10% | [3]; [7] 10% | [4]; [7] 10% | [5]; [7] 0% | [6]; [7] 13%
active: [1]; [8] 99% | [1]; at 50.0 µM 99.2% | [2]; [8] 99% | [2]; at 50.0 µM 99.2% | [3]; [8] 99% | [3]; at 50.0 µM 99% | [4]; [8] 99% | [4]; at 50.0 µM 99.3% | [5]; [8] 99% | [5]; at 50.0 µM 99.3% | [6]; [8] 99% | [6]; at 50.0 µM 99.2%

CCCCCCCCCCCC(=O)N(CCCCCCCCC)CC(O)C(O)C(OC1OC(CO)C(O)C(O)C1O)C(O)CO (stereo not given)
inactive: [1]; [7] 0% | [2]; [7] -2% | [3]; [7] -36% | [4]; [7] -17% | [4]; at 50.0 µM 66.5% | [5]; [7] 6% | [6]; [7] 1% | [6]; at 50.0 µM 62%
active: [1]; [8] 97% | [1]; at 50.0 µM 82.5% | [2]; [8] 95% | [2]; at 50.0 µM 85% | [3]; [8] 96% | [3]; at 50.0 µM 85.7% | [4]; [8] 91% | [5]; [8] 96% | [5]; at 50.0 µM 86.3% | [6]; [8] 97%

CC1CN(CC2CCCCCCCCCCC2=O)CC(C)O1 (stereo not given)
inactive: [1]; [7] 59% | [2]; [7] 25% | [2]; [8] 45% | [2]; at 50.0 µM 65.5% | [3]; [7] 52% | [3]; [8] 53% | [4]; [7] 62% | [4]; [8] 59% | [4]; at 50.0 µM 60.4% | [5]; [7] 67% | [6]; at 50.0 µM 69.9%
active: [1]; [8] 74% | [1]; at 50.0 µM 73.5% | [3]; at 50.0 µM 83.8% | [5]; [8] 79% | [5]; at 50.0 µM 75.8% | [6]; [7] 74% | [6]; [8] 86%

Cc1ccc(C(=O)/C=C/c2ccco2)c(C)c1
inactive: [1]; [7] -9% | [1]; [8] -12% | [1]; at 50.0 µM 11.3% | [2]; [7] -42% | [2]; [8] 1% | [2]; at 50.0 µM 25.9% | [3]; [7] -14% | [3]; [8] 15% | [3]; at 50.0 µM 63.8% | [4]; [7] -14% | [4]; [8] 5% | [4]; at 50.0 µM 25.8% | [5]; [7] 2% | [5]; [8] 4% | [5]; at 50.0 µM 54.5% | [6]; [7] -20% | [6]; [8] 61% | [6]; at 50.0 µM 17.6%

O=C(O)CCCCCCC(=O)CCl
active: [1]; [8] 74% | [1]; at 50.0 µM 72% | [2]; [8] 82% | [2]; at 50.0 µM 83.5% | [3]; [8] 74% | [5]; [8] 78% | [6]; [8] 86% | [6]; at 50.0 µM 72.9%
inactive: [1]; [7] 30% | [2]; [7] 22% | [3]; [7] 24% | [3]; at 50.0 µM 66.2% | [4]; [7] 25% | [4]; [8] 38% | [4]; at 50.0 µM 23.9% | [5]; [7] 30% | [5]; at 50.0 µM 58.4% | [6]; [7] 19%

CC(C)(C)CC(C)(C)c1ccc(O)c(Cl)c1
active: [1]; [8] 93% | [1]; at 50.0 µM 99.1% | [2]; [8] 90% | [2]; at 50.0 µM 76.5% | [3]; at 50.0 µM 91.2% | [4]; [8] 86% | [5]; [8] 90% | [5]; at 50.0 µM 78.4% | [6]; [8] 95% | [6]; at 50.0 µM 99.5%
inactive: [1]; [7] -3% | [2]; [7] -3% | [3]; [7] -2% | [3]; [8] 50% | [4]; [7] -6% | [4]; at 50.0 µM 49.9% | [5]; [7] -4% | [6]; [7] -4%

OC1CCC(COC(c2ccccc2)(c2ccccc2)c2ccccc2)O1 (stereo not given)
inactive: [1]; [7] -8% | [2]; [7] 5% | [3]; [7] -19% | [4]; [7] 5% | [5]; [7] 4% | [6]; [7] 0%
active: [1]; [8] 98% | [1]; at 50.0 µM 98.6% | [2]; [8] 99% | [2]; at 50.0 µM 98.5% | [3]; [8] 99% | [3]; at 50.0 µM 98% | [4]; [8] 98% | [4]; at 50.0 µM 98.2% | [5]; [8] 96% | [5]; at 50.0 µM 99% | [6]; [8] 99% | [6]; at 50.0 µM 98.1%

CCc1cc(-c2ccco2)c(C#N)c(=S)n1C1OC(COC(C)=O)C(OC(C)=O)C(OC(C)=O)C1OC(C)=O (stereo not given)
inactive: [1]; [7] -2% | [1]; [8] -6% | [1]; at 50.0 µM 3.05% | [2]; [7] -15% | [2]; [8] -7% | [2]; at 50.0 µM 8.2% | [3]; [7] -1% | [3]; [8] 6% | [3]; at 50.0 µM -19.4% | [4]; [7] 4% | [4]; [8] 22% | [4]; at 50.0 µM 8.6% | [5]; [7] 7% | [5]; [8] 21% | [5]; at 50.0 µM -0.25% | [6]; [7] -14% | [6]; [8] 5% | [6]; at 50.0 µM 34.1%
